Reference: paper PMC4336329 (PLoS ONE, 2015)
About 14,000 (4.5%) of roughly 310,000 compounds showed an effect of 50% or more. Effects have a minus sign here. Shown is part of a subset that was picked to be rich in strong results.

These compounds were tested against human ether-à-go-go-related gene (hERG) potassium channel (human, UniProt Q12809) (assay: primary screen, population patch clamp on CHO cells stably expressing hERG; higher = less effect of the substance).
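Note: peak tail current of the secondary pulse compared with the same well before compound.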

human ether-à-go-go-related gene (hERG) potassium channel, sequence (Q12809 whole entry, looked up): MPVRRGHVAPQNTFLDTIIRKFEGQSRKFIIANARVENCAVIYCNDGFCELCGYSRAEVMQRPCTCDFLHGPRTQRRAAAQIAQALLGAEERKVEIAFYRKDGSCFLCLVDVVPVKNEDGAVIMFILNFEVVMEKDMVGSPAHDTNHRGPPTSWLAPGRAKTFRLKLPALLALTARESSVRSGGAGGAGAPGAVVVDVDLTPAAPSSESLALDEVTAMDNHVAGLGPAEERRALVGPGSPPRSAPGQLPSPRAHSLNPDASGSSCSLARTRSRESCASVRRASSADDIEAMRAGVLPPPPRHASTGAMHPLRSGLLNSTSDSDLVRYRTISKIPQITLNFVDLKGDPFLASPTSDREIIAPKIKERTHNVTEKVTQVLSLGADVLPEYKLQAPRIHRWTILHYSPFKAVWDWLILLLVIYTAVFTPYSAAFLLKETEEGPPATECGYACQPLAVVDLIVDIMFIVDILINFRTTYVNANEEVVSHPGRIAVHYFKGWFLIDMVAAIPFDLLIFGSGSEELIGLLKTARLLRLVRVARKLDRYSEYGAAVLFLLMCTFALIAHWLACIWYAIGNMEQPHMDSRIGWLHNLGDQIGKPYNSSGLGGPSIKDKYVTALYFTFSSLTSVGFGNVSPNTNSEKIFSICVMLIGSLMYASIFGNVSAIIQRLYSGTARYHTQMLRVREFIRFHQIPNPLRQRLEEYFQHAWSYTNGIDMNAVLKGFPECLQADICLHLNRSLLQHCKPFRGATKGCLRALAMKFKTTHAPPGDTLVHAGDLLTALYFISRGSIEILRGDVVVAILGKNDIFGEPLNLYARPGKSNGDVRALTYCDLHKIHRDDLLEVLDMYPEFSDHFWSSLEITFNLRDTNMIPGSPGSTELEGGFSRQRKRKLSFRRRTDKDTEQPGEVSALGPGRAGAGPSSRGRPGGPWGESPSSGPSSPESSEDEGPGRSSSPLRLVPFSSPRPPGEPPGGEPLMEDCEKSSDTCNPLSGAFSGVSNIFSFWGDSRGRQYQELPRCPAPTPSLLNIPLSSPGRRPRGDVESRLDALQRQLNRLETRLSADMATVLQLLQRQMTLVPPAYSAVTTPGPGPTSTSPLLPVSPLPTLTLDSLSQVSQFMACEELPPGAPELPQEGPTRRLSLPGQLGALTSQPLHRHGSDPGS

Compound	hERG current change (%, negative = inhibition) at 10uM [%]
Br.C/C(CC1CC(COCC(C)C)OC1=O)=N\Nc1nc(-c2ccccc2)cs1 (stereo not shown)	-15.5
CCCc1nc2ccccc2c(=O)n1-c1ccc(OC)cc1	9.5
CC(C)(Oc1ccc(Cl)cc1)C(=O)NC1CCN(Cc2ccccc2)CC1	-70.4
CSc1ncc(Cl)c(C(=O)Nc2cc(C)ccc2C)n1	16.1
CCCCCc1n[nH]c2c1CCCC2	15.6
COc1ccc(-c2ccc(NC(=O)c3ccco3)cc2)nn1	5.79
CN1CCN(c2ccc([N+](=O)[O-])c(Sc3nncn3C)c2)CC1	-9.71
CCOC(=O)/C=c1\s/c(=C\c2ccc(C(F)(F)F)cc2)c(=O)n1CC(=O)NCc1ccco1	5.47
CCN(CC)S(=O)(=O)c1ccc(-c2nnc(SCC(C)=O)o2)cc1	-8.48
O=C(Nc1ccc(S(=O)(=O)N2CCCC2)cc1)C1CCCN1C(=O)c1cccs1 (stereo not shown)	0.837
O=C1CN(c2ccc(Cl)cc2)C2(CCCCC2)S1	4.49
COc1ccc(C2=NOC3(CC(=O)N(c4ccc(F)cc4)C3=O)C2)cc1 (stereo not shown)	15.5
Cc1ccc(Nc2nc(C(=O)NCc3ccco3)cs2)cc1	-13.5
CCOc1ccc(COC(=O)C2CC(=O)N(CCc3ccccc3)C2)cc1OC (stereo not shown)	-21.6
CCOc1ccc(OCC)c(NC(=O)CN2CCN(c3cc(C)ccc3C)CC2)c1.Cl	-9.35
CC1CCCN(C(=O)C(=O)Nc2ccc3nc4n(c(=O)c3c2)CCCCC4)C1 (stereo not shown)	-17.8
COc1ccc(NC(=O)/C=C/c2ccccc2[N+](=O)[O-])c(OC)c1	4.66
Cc1ccc(OCCCN2CCOCC2)cc1	13.3
COCCCn1c(C(=O)N2CC(C)OC(C)C2)cc2c(=O)n3ccccc3nc21 (stereo not shown)	-9.36
CC(=O)Nc1ccc(NC(=O)C(C)OC(=O)C(C)SCC(=O)Nc2ccc(F)cc2)cc1 (stereo not shown)	12
CCN(CC)C(=O)Oc1cc2c(-c3cc4cccc(OC)c4o3)cc(=O)oc2cc1C	9.85
CCNC(=S)Nc1ccc(Cl)cc1Cl	-14

Compound	hERG current change (%, negative = inhibition) at 10uM [%]
CC(C)Oc1ccc(C(=O)Nc2c3c(nn2-c2ccccc2)CS(=O)(=O)C3)cc1	-65.9
CCOc1ccc(/C=N/NC(=O)CN2CCSCC2)cc1	1.7
COc1ccccc1NC(=S)NC(NC(=O)CC(C)C)C(Cl)(Cl)Cl (stereo not shown)	22.2
CCCCN1C(=O)C(=O)N(CC(=O)N2N=C3/C(=C/c4ccco4)CCCC3C2c2ccco2)C1=O (stereo not shown)	-75
CCn1c(=O)cc(OCC(=O)NCc2ccco2)c2ccccc21	0.766
O=C(/C=C/c1ccc(F)cc1)N1CCCN(C(=O)/C=C/c2ccc(F)cc2)CC1	-75.6
CN1CCN(CC(=O)Nc2ccccc2[N+](=O)[O-])CC1	-13.2
O=C(NCCCN1CCOCC1)c1cccc(S(=O)(=O)Nc2ccc(F)cc2)c1	-23.3
COc1ccccc1N(C)S(=O)(=O)c1ccc(C(=O)NC(C)c2ccccc2)cc1 (stereo not shown)	-43.7
Cc1ccc(C(=O)Nc2nnc(S(=O)(=O)N3CCN(c4ccc(F)cc4)CC3)s2)cc1	2.59
O=C(NCc1ccccc1)c1ccc(Cl)cc1	2.26
CCOC(=O)C1CCCN(Cc2nc(Cc3ccccc3Cl)no2)C1 (stereo not shown)	-14.1
O=C1CN(C(=O)c2ccc(Br)o2)C(c2ccccc2)c2cc(Br)ccc2N1 (stereo not shown)	-23.6
CNC(=O)CN(C)S(=O)(=O)c1ccc(OC)c(Cl)c1	6.65
CC(C)CNC(=O)c1cccc(NC(=O)COc2cccc([N+](=O)[O-])c2)c1	-24.7
COc1ccc(S(=O)(=O)CC(=O)c2cc3cccc(C)c3oc2=O)cc1	5.51
CCC(C)(C)C1CCc2c(sc(NC(=O)c3ccccc3C(=O)O)c2C#N)C1 (stereo not shown)	10.3
O=S(=O)(c1ccccc1)N1CCC(Oc2ccc(-n3cnnn3)cc2)CC1	-74.8
Cc1nc2cc(NC(=O)c3ccc([N+](=O)[O-])s3)ccc2s1	-9.99
Cc1ccc(-c2ccc(=O)n(CC(=O)NCCN(CC(C)C)CC(C)C)n2)cc1	-16.3
Br.CCn1c(=N)n(CC(=O)C(C)(C)C)c2ccccc21	-21.1
COC(=O)C(C)Sc1ccc2nnc(-c3cccc(F)c3)n2n1 (stereo not shown)	-58

Compound	hERG current change (%, negative = inhibition) at 10uM [%]
CCn1ncc(S(=O)(=O)NCc2ccco2)c1C	-0.626
Cc1ccc(CSc2nc3c(c(N(C)C)n2)CCCC3)cc1	-5.63
CN(C)CC/C=C1/c2cc(F)ccc2Sc2ccc(Cl)cc21.Cl	-34.5
NC1=NC[C@H](Cc2ccc(O)cc2)N1CCCCC1CCCCC1	-50.2
O=C(Oc1nsnc1N1CCOCC1)N1CCOCC1	15.3
Cc1nc(NCc2ccco2)c2oc3ccccc3c2n1	-29.8
Cc1cccc(NC(=O)Nc2ccc(S(N)(=O)=O)cc2)c1	13.4
NC(=O)C1CCN(CC(=O)N2c3ccccc3CCc3ccccc32)CC1	19.3
CCN(CC)CCNC(=O)C1c2ccccc2C(=O)N(C)C1c1cn(C)c2ccccc12 (stereo not shown)	-19.5
O=C(Nc1ccc(-c2nnn(CC(=O)N3CCN(C(=O)c4ccco4)CC3)n2)cc1)c1ccc(F)cc1	3.09
O=C(Cn1cc2c(n1)CCCCC2)N1CCCCC1	2.46
CC(=O)N1CCc2c(sc(NC(=O)CCS(=O)(=O)c3ccc(C)cc3)c2C(N)=O)C1	2.54
CCN1CCN(c2ccc(S(=O)(=O)N3CCCCC3)cc2NC(=O)COc2ccc(Cl)cc2)CC1	-15.2
COc1ccccc1C(=O)OCC(=O)Nc1ccc(Cl)cn1	10.1
C=CCC(=O)N(CC)CC1CCCN(CCc2cccc(F)c2)C1 (stereo not shown)	-54.2
COc1cc2c(cc1OC)CN(Cc1cc(OC)c(O)c(OC)c1)CC2	-14
O=C(COC(=O)c1cccnc1Nc1ccccc1F)NC1CC1	-0.164
CN(C)CCNC(=O)/C(=C/c1cccc([N+](=O)[O-])c1)NC(=O)c1ccccc1	-66.9
O=C1C2=C(CCCC2)C(=O)N1CNc1ccccc1	16.3
COCC(=O)N1CCCC(N(C)CCc2ccc(OC)c(OC)c2)C1 (stereo not shown)	8.28
S=C(NCc1ccccc1)N1CCCCC1	-1.03
COc1cc2c(C(=O)N3CCN(c4cccc(Cl)c4)CC3)cn(C)c(=O)c2cc1OC	-53.1

Compound	hERG current change (%, negative = inhibition) at 10uM [%]
Cc1nc(SCC(=O)NC2CC2)c2c(C)c(C)sc2n1	6.21
CN(Cc1ccc(Cl)cc1)C(=O)c1ccc(S(=O)(=O)NCc2ccco2)cc1	-51.8
COc1ccc(S(=O)(=O)N2CCOCC2)c(C)c1C	5.99
Cc1c(C)n(CC(O)CNc2ccccc2)c2ccccc12.O=C(O)C(=O)O (stereo not shown)	23.1
Cc1ccccc1CN1CCN(C/C=C/c2ccccc2)CC1	8.81
OCCC1CN(Cc2cccn2-c2nccs2)CCN1Cc1ccccc1 (stereo not shown)	-69.3
C#CCNC(=O)C1=C[C@@H](c2ccc(Br)cc2)[C@H](CCCO)[C@@H](OCC)O1	-28.4
O=C(c1ccc(N2C(=O)CCC2=O)cc1)N1CCOCC1	7.4
CCCC(c1c(C)n(C)n(-c2ccccc2)c1=O)c1c(C)n(C)n(-c2ccccc2)c1=O	0.692
Cc1cc(NC(=O)C2CCCN(S(=O)(=O)c3c(C)noc3C)C2)n[nH]1 (stereo not shown)	-16.1
CCOC(=O)c1cnc2ccc(OCC)cc2c1N1CCN(c2ccccc2)CC1	13.9
CC(=O)c1ccc(NC(=O)CSc2nc(N3CCOCC3)nc(N3CCOCC3)n2)cc1	-7.67
CCOC(=O)c1ccccc1NC(=O)COC(=O)C1CC(=O)N(CCc2ccccc2)C1 (stereo not shown)	-75.6
CCc1nnc(NC(=O)c2cccs2)s1	9.54
Cc1ccc(S(=O)(=O)N2CCC(C(=O)Nc3ccccc3N3CCCCC3)CC2)cc1C	-9.46
COc1ccc(C(=O)NCC(=O)OC2CCCCC2=O)cc1 (stereo not shown)	-13.5
COc1ccccc1C(=O)N1CCC(N2CCN(c3ccccc3)CC2)CC1	-8.58
COc1ccc(Cl)cc1N1C(=O)C2CCCN2C1c1ccccc1F (stereo not shown)	-0.486
Cc1ccc(NC(=O)CN2CCCN(S(=O)(=O)c3ccc(Br)s3)CC2)cc1	-50.1
